The results in this text go back to PubChem BioAssay (NCI).

This is part of a sample that, as a whole, favours compounds with a hit. Of some 83,000 tested, about 20% had one in any assay.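 96-well plates, one dose, 48 hours. Percent growth reported; active if below 10.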 Values without a mark were called inactive. Activity calls are given as the source filed them.

Assay in all cases: NCI-60 one-dose screen, 48 h (100 = growth as untreated, 0 = no growth, -100 = all killed)
Details in all cases: 10 µM unless noted

In test [1] the test system is NCI-H23 lung.
Test [2] has as its system NCI-H226 lung.
Test [3] concerns NCI-H322M lung.
The subject of test [4] is HOP-62 NSCLC.
The subject of test [5] is NCI-H460 lung.
Test [6] concerns HOP-92 NSCLC.
The subject of test [7] is NCI-H522 lung.
Test [8] relates to A549/ATCC NSCLC.
The test system of test [9] is 786-0 renal.
Test [10] has as its system COLO 205 colon.
For test [11], the system named is DU-145 prostate.
Test [12] deals with K-562 leukemia.
Test [13] relates to MALME-3M melanoma.
For test [14], the system named is MDA-MB-231 breast.
Test [15] has as its system RXF 393 renal.
For test [16], the system named is SF-268 CNS.
Test [17] relates to SF-295 CNS.
Test [18] concerns SF-539 CNS.
Test [19] relates to UACC-257 melanoma.
Test [20] has as its system M14 melanoma.

On to `CCN(CC)CCCNc1cc(OC)cc2cccnc12`, for which the growth in test [1] was 99.3%; in [2] it was 92.7%; in [3] it was 107%; in test [4], 102%; in [5], 105%; in test [6], 124%. Besides, the growth in test [7] was 94.7%; in test [8], 108%; in test [9] it was 102%; in [10] it was 83.9%; in test [11], 105%; in test [12] it was 81.4%. For the same compound, the growth is 133% in test [13]; 89.5% in [14]; 96.5% in test [15]; 96.5% in test [16]; 105% in test [17]; 101% in [18]. For the same compound, the growth in test [19] is 107%; in test [20] it was 127%.

With `CC(C)CCc1nc2ccc(NCc3ccc(OCCN4CCC(C)CC4)cc3)cc2[nH]1`, the growth is 94.9% in test [1]; 67.4% in [2]; 99.2% in [3]; 83.6% in test [4]; 100% in test [5]; 53.5% in test [6]. Further, the growth in test [7] was 102%; in [8], 99.9%; in [9] it was 76.6%; in test [10], 66%; in [11], 89.4%; in test [12], 20.4%. Also, the growth in test [13] is 32%; in test [14] it was 59.8%; in [15] it was 61.6%; in test [16] it was 79.9%; in test [17] it was 90.4%; in [18], 58%. Also, the growth was 96.3% in test [19] and 33.2% in test [20].

For `COc1ccc2c(c1)C(c1c[nH]c3ccccc13)(c1c[nH]c3ccccc13)CCO2`, the growth is 53.3% in test [1]; 64.1% in [2]; 66.1% in [3]; 49.1% in test [4]; 47.4% in test [5]; 35.6% in [6]. Further, the growth in [7] is 6.18% (active); in test [8] it was 24.1%; in test [9], 58.8%; in test [10], 39.9%; in test [11], 74.6%; in test [12] it was 29.5%. In addition, the growth in [13] is 88.8%; in [14], 35.1%; in test [15], 76.1%; in test [16] it was 52.2%; in test [17], 36.6%; in test [18], 71.7%. The growth in test [19] was 48.1%; in [20], 39.7%.

`C(CCCSC1=NCCN1)CCSC1=NCCN1`: the growth is 94.8% in test [1]; 107% in test [2]; 113% in test [3]; 93.1% in test [4]; 110% in test [5]; 41.4% in [6]. Besides, the growth was 103% in test [7]; 104% in test [8]; 97% in test [9]; 121% in test [10]; 109% in test [11]; 116% in [12]. Also, the growth in test [13] is 104%; in [14], 103%; in test [15] it was 104%; in test [16], 106%; in test [17], 108%; in test [18], 101%. Moreover, the growth in test [19] is 98.5%; in test [20] it was 99.3%.

As for `COc1cc2cc(Oc3ccc(NC(=O)Nc4ccc(Cl)c(Cl)c4)cc3)c(C)nc2cc1OCCN1CCCCC1`, the growth in test [1] is 107%; in [2] it was 77.7%; in test [3], 104%; in [4], 107%; in test [5], 102%; in test [6], 75.1%. Also, the growth is 102% in test [7]; 86.9% in test [8]; -70% (active) in test [9]; 112% in test [10]; 97% in test [11]; -35.7% (active) in test [12]. Further, the growth in test [13] was 13.9%; in [14], 91.4%; in test [15], 73.7%; in [16] it was 92%; in [17], 99.1%; in test [18], 86.8%. In addition, the growth in [19] is 93.6%; in [20] it was -33.4% (active).

Take `C=C(C)Cn1c(SCC(=O)c2cccs2)nc2sc3c(c2c1=O)CCCC3`: the growth in test [1] was 72.8%; in test [2], 58.3%; in test [3] it was 67.9%; in test [4], 73.5%; in [5], 8.41% (active); in [6], 92.4%. In addition, the growth in test [7] was 58.1%; in [8], 41.1%; in test [9], 52.6%; in [10], 43.6%; in [11], 50.9%; in test [12], 41%. Besides, the growth was 71.5% in test [13]; 65.5% in test [14]; 52.2% in test [15]; 42.2% in test [16]; 42.2% in [17]; 39.3% in test [18]. The growth in [19] is 81.5%; in test [20] it was 77.6%.

Regarding `O=C(/C=C/c1ccc(Cl)cc1)c1ccc(-n2cc(CN3CCN(c4cc5c(cc4F)c(=O)c(C(=O)O)cn5C4CC4)CC3)nn2)cc1`, the growth in [1] is 85.4%; in test [2] it was 76.3%; in [3], 78.1%; in [4], 85.5%; in [5], 82.2%; in [6] it was 84.8%. The growth in test [7] is 79.1%; in test [8], 89%; in [9], 78.1%; in test [10] it was 97.1%; in [11], 90.8%; in test [12] it was 67.5%. The growth in test [13] was 84.8%; in test [14] it was 88.1%; in test [15], 75%; in test [16], 77.3%; in [17], 90.7%; in test [18], 92.8%. For the same compound, the growth in test [19] is 91.7%; in test [20], 88.7%.

For `COc1ccc(Cn2cc(C(=O)N=Nc3c(O)[nH]c4ccc(Br)cc34)nn2)cc1`, the growth in test [1] is 102%; in test [2] it was 97.5%; in [3], 102%; in test [4], 111%; in [5], 111%; in [6], 114%. Moreover, the growth in test [7] was 89.1%; in test [8] it was 95.1%; in [9] it was 99.6%; in test [10], 115%; in test [11], 93.7%; in test [12] it was 88.1%. The growth in test [13] was -89.9% (active); in test [14], 108%; in test [15], 99.8%; in [16], 94.1%; in test [17], 95.8%; in test [18], 104%. The growth was 102% in [19] and 111% in [20].
